# From PubChem BioAssay (Tox21)
# Active and inactive are the calls of the source. Where a call stands in place of a potency, no number is given. Calls come from the whole dose curve; as a rule, active = well fitted curve in the direction sought with a large enough effect in the repeat runs; inconclusive = weak or mixed curves; inactive = flat fitted curve, though single readings scatter.
# Assay: qHTS assay to test for compound auto fluorescence at 535 nm (green) in HepG2 cells (AID 720675)
# Details: green autofluorescence 485/535 nm, 1 h; series mostly up to 46 µM
# From the text: National Center for Advancing Translational Sciences [NCATS]
# NIH Chemical Genomics Center [NCGC]
# U.S. Environmental Protection Agency [EPA]
# National Institutes of Environmental Health Sciences [NIEHS]
# National Toxicology Program [NTP]
# U.S. Food and Drug Administration [FDA]
# Compound auto fluorescence often interferes with screening of the compound library against various biological targets and signaling pathways. Some of these compounds may have fluorophoric properties. Such properties may interfere with the assay outputs resulting in false positives and/or negatives. To decrease such complications and ensure the compound activities are relevant in terms of biological response, the Tox21 10K compound library was screened for auto fluorescence.
# From the fluorophores used as reporter signals in our screening assays, the auto fluorescence equivalencies of compounds against three fluorophores have been evaluated: Triamterene, Fluorescein and Rose Bengal sodium for blue, green and red fluorescence, respectively. The fluorescence intensities were measured using Excitation/Emission wavelengths at 405/460nm, 485/535nm and 540/590nm for blue, green and red labels, respectively. This assay includes the green fluorescence data.
# Tox21 Assay Protocol Summary:
# 2,000 HepG2 cells in 5 uL of culture medium (MEM containing 10% FBS) per well were dispensed into black wall/clear bottom 1536-well plates using a Multidrop Combi Dispenser (ThermoFisher Scientific, Waltham, MA). The assay plates were incubated overnight at 37 C to allow cell attachment to the well bottom, followed by the transfer of 23 nL compound or DMSO vehicle by a pintool work station (Kalypsys , San Diego, CA). After the assay plates were incubated for 1 hr at 37 C and 5% CO2, fluorescence intensities in the assay plates were measured by an Envision (PerkinElmer, Shelton, CT) plate reader using three labels for measuring blue, green and red fluorescence at […] 460, 535 and 590 nm respectively.
row,Structure (SMILES),Potency
1,CCCCCCCCCC(=O)NO,inactive
2,CC(=O)O[C@H]1C[C@@H]2CC[C@@H]3[C@H](CC[C@@]4(C)[C@H]3C[C@H]([N+]3(C)CCCCC3)[C@@H]4OC(C)=O)[C@@]2(C)C[C@@H]1[N+]1(C)CCCCC1,inactive
3,C(=C\c1ccncc1)/c1ccccc1,inactive
4,Cc1ccc(Cl)c(N)c1Cl,inactive
5,CC(C)(O/N=C(\C(=O)N[C@@H]1C(=O)N2C(C(=O)[O-])=C(C[n+]3ccccc3)CS[C@H]12)c1csc(N)n1)C(=O)O,inactive
6,NC(=O)[C@H]1O[C@@H](O)[C@H](O)[C@@H](O)[C@@H]1O,inactive
7,CC1(C)S[C@@H]2[C@H](N3C(=O)C(c4ccccc4)NC3(C)C)C(=O)N2[C@H]1C(=O)O (stereo not given in full),inactive
8,CCc1ncnc2cc(OC)c(OC)cc12,inactive
9,CCCn1c(=O)[nH]c(=O)c2[nH]cnc21,inactive
10,O=C1c2ccccc2-c2n[nH]c3cccc1c23,inactive
11,CC1=C(/C=C/C(C)=C/C=C/C(C)=C/C=C/C=C(C)/C=C/C=C(C)/C=C/C2=C(C)CCCC2(C)C)C(C)(C)CCC1,inactive
12,CO[C@H]1C[C@H](O[C@H]2[C@H](C)[C@@H](O[C@@H]3O[C@H](C)C[C@H](N(C)C)[C@H]3O)[C@@H](C)C[C@]3(CO3)C(=O)[C@H](C)[C@@H](O)[C@@H](C)[C@@H](C)OC(=O)[C@@H]2C)O[C@@H](C)[C@@H]1O,inactive
13,C=C(Nc1ccc(OCC)cc1)Nc1ccc(OCC)cc1,inactive
14,CO/N=C(\C(=O)N[C@@H]1C(=O)N2C(C(=O)O)=C(COC(C)=O)CS[C@H]12)c1csc(N)n1 (stereo in doubt),inactive
15,NC(=O)[C@@H]1C[C@]2(NC(=O)NC2=O)c2cc(F)ccc2O1,inactive
16,Cc1c(O)c(=O)ccn1C,inactive
17,O=C(O)c1cc(=O)c2c3nc4ccccc4oc-3cc(=O)c2[nH]1,inactive
18,CN(C)CCc1c[nH]c2ccc(Cn3cncn3)cc12,inactive
19,CC1(C)C[C@@H]1C(=O)N/C(=C\CCCCSC[C@H](N)C(=O)O)C(=O)O,inactive
20,CC(C)C[C@H](NC(=O)[C@@H](COC(C)(C)C)NC(=O)[C@H](Cc1ccc(O)cc1)NC(=O)[C@H](CO)NC(=O)[C@H](Cc1c[nH]c2ccccc12)NC(=O)[C@H](Cc1cnc[nH]1)NC(=O)[C@@H]1CCC(=O)N1)C(=O)N[C@@H](CCCN=C(N)N)C(=O)N1CCC[C@H]1C(=O)NNC(N)=O,inactive

row,Structure (SMILES),Potency
1,Oc1ccc(Cl)cc1C1CCCC1,inactive
2,Cc1onc(-c2c(F)cccc2Cl)c1C(=O)N[C@@H]1C(=O)N2[C@@H]1SC(C)(C)[C@@H]2C(=O)O,inactive
3,CCCCCCCCCCCCCCCCCCNC(=O)OC1CCN(C(=O)OC[C@H](COC(=O)N(Cc2cccc[n+]2CC)C(=O)c2ccccc2OC)OC)CC1,inactive
4,O=P(O)(O)CP(=O)(O)O,inactive
5,CCCCCCCCCC[N+](C)(CCCCCCCCCC)CCC[Si](OC)(OC)OC,inactive
6,CSCCC(N)C(=O)O (stereo not given),inactive
7,CC(C)(Oc1ccc(C2CCCc3ccccc32)cc1)C(=O)O (stereo not given),inactive
8,CC(=O)N(C)C,inactive
9,C/C=C/C1=C(C(=O)O)N2C(=O)[C@@H](NC(=O)[C@H](N)c3ccc(O)cc3)[C@H]2SC1,inactive
10,CCOC(=O)[C@H](CCc1ccccc1)N[C@@H](C)C(=O)N1[C@H](C(=O)O)C[C@H]2CCCC[C@@H]21,inactive
11,CC(=O)Oc1cc(C(F)(F)F)ccc1C(=O)O,inactive
12,COc1c(O)cc2c(c1O)[C@@H]1O[C@H](CO)[C@@H](O)[C@H](O)[C@H]1OC2=O,inactive
13,O=C1OC(=O)c2cc(-c3ccc4c(c3)C(=O)OC4=O)ccc21,inactive
14,CN1[C@@H](CC(=O)c2ccccc2)CCC[C@H]1C[C@H](O)c1ccccc1,inactive
15,NCCCC(=O)O,inactive
16,CC(Cc1ccc(O)c(O)c1)C(C)Cc1ccc(O)c(O)c1 (stereo not given),inactive
17,Cc1cnc(C(=O)O)c[n+]1[O-],inactive
18,C=CC[N+]1([C@H]2C[C@H]3[C@@H]4CC[C@H]5C[C@H](O)[C@@H](N6CCOCC6)C[C@]5(C)[C@H]4CC[C@]3(C)[C@H]2OC(C)=O)CCCC1,inactive
19,C=C1[C@@H]2CC[C@@H](C2)C1(C)C,inactive
20,Cc1ccc2nc(-c3ccc(N)cc3)sc2c1S(=O)(=O)O,inactive
